The values below come from PubChem BioAssay (NCATS).

The target in experiment [1] is Guanine nucleotide-binding protein G(i) subunit alpha-1 (Homo sapiens) (UniProt P63096). Kind of experiment: qHTS Assay for Inhibitors of RGS12 GoLoco Motif Activity (Green Fluorophore) (AID 879).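 Also: negative values mean loss of peptide binding seen as reduced polarization.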 Summed up:
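A drop in FITC polarization marked displacement of the FITC-tagged RGS12 GoLoco peptide (10 nM) from Gαi1 (50 nM). Compounds were incubated 10 min at room temperature in Tris pH 7.5 buffer containing 150 mM NaCl, 0.1 mM GDP and 0.05% NP40; unlabeled peptide titration served as control.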

Experiment [2] in a line: qHTS Assay for Identification of Small Molecule Agonists for Thrombopoietin (TPO) Signaling Pathway (AID 917). Summed up: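 Quantitative HTS for pathway activators: compounds were pin-transferred onto IL-3-starved Ba/F3 cells expressing human TPO receptor, TPO was added at its EC50 (26 pM final), and after 24 hrs at 37 C reporter luciferase was measured.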
The target in experiment [3] is Pyruvate kinase (Leishmania mexicana) (UniProt Q27686). Kind of experiment: qHTS Validation Assay for Inhibitors of Leishmania Mexicana Pyruvate Kinase (AID 945). Summed up:
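The enzyme is a highly purified E451W mutant of LmPYK used at 0.2 nM. It converts 0.5 mM PEP and 0.1 mM ADP over 1 h at room temperature; product ATP is quantified by luciferase luminescence relative to DMSO controls.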
A general note: Quantitative high-throughput screening tests each substance at several concentrations.

In experiment [4] the target is Pyruvate kinase PKM (Homo sapiens) (UniProt P14618). Kind of experiment: qHTS Assay for Activators of Human Muscle Pyruvate Kinase (AID 954; active = well fitted curve in the direction sought with a large enough effect, not every such curve was filed as active). Summed up:
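Compound pinned into substrate mix (0.5 mM PEP, 0.1 mM ADP), then 0.1 nM PKM2 added; 1 h, RT. Stop/detection luciferase reagent added, luminescence read. Normalized to no-inhibition and no-enzyme or reference-inhibitor controls.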

Experiment [5] concerns the target Alpha-galactosidase A (Homo sapiens) (UniProt P06280). Kind of experiment: Counterscreen for Glucocerebrosidase Inhibitors: qHTS Assay for Human alpha-Galactosidase at pH 4.5 (AID 992). Summed up:
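Steps: enzyme (2 nM final), then compound across 0.7 nM to 77 uM, then 80 uM fluorogenic galactopyranoside substrate; incubate 20 min at room temperature; quench at pH 10; measure fluorescence at 365/440 nm.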
(In general: The purpose of a counterscreen is to sort out artefacts and off-target activity.)

The target of experiment [6] is alpha-glucosidase (Oryza sativa, rice) (UniProt Q653V4). Kind of experiment: Counterscreen for Glucocerebrosidase Inhibitors: qHTS Assay for Rice alpha-Glucosidase at pH 5.0 (AID 997). Summed up:
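Endpoint fluorogenic assay at pH 5.0: compounds (0.7 nM to 77 uM) titrated against 4 nM rice enzyme and 400 uM 4-MU-alpha-glucoside for 20 min at room temperature; NaOH/glycine stop, read ex 365/em 440 nm, Hill-fitted AC50.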

Experiment [7] in a line: S16 Schwann cell PMP22 intronic element firefly luciferase assay (AID 624032). Also: nearly all actives have a fitted effect of over 30% in size. Summed up:
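Rat S16 Schwann cells stably carrying firefly luciferase driven by a PMP22 intronic element, in 10% FBS, treated 24 h at 37 C. ONE-Glo luminescence normalized to PTC124 control and DMSO (0%); curves classed by r2, magnitude and activity.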

The next experiment deals with CP192. As to the kind of experiment: qHTS profiling for inhibitors of Plasmodium falciparum proliferation (AID 504749). Also: nearly all actives have a fitted effect of over 60% in size. Also: potency is read from the fitted curve at half-maximal effect. The following applies: P. falciparum in erythrocytes, SYBR Green DNA, 72 h; series mostly up to 28.7 µM. Summed up:
(§1)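 Each compound contacts P. falciparum-infected red blood cells for 72 h at 37 C; lysis buffer (Tris, EDTA, saponin, Triton X, SYBR Green I) is added and fluorescence measured next morning; values normalized to controls.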

The test system of a further experiment is W2. The description is as above. The conditions noted are these: P. falciparum in erythrocytes, SYBR Green DNA, 72 h; series mostly up to 12.8 µM. Summed up:
as §1

In another experiment the test system is ATS95. The experiment is described as above. The following applies: P. falciparum in erythrocytes, SYBR Green DNA, 72 h; series mostly up to 12.8 µM. Summed up: as §1
The subject of a further experiment is CP266. The experiment is described as above. The following applies: P. falciparum in erythrocytes, SYBR Green DNA, 72 h; series mostly up to 28.7 µM. Summed up: as §1
The subject of the next experiment is CP269. Described as above. The conditions noted are these: P. falciparum in erythrocytes, SYBR Green DNA, 72 h; series mostly up to 12.8 µM. Summed up: as §1
The test system of another experiment is CP297. The description is as above. The conditions noted are these: P. falciparum in erythrocytes, SYBR Green DNA, 72 h; series mostly up to 12.8 µM. Summed up:
as §1

Another experiment concerns CP315. The experiment is described as above. The following applies: P. falciparum in erythrocytes, SYBR Green DNA, 72 h; series mostly up to 12.8 µM. Summed up:
as §1

The test system of a further experiment is DIV14. Described as above. The following applies: P. falciparum in erythrocytes, SYBR Green DNA, 72 h; series mostly up to 12.8 µM. Summed up:
as §1

A further experiment concerns DIV17. The experiment is described as above. The following applies: P. falciparum in erythrocytes, SYBR Green DNA, 72 h; series mostly up to 12.8 µM. Summed up: as §1
In a further experiment the test system is GB4. The experiment is described as above. The following applies: P. falciparum in erythrocytes, SYBR Green DNA, 72 h; series mostly up to 12.8 µM. Summed up: as §1
For a further experiment, the system named is P93_24. The experiment is described as above. The following applies: P. falciparum in erythrocytes, SYBR Green DNA, 72 h; series mostly up to 12.8 µM. Summed up: as §1
Another experiment concerns CP260. Described as above. The conditions noted are these: P. falciparum in erythrocytes, SYBR Green DNA, 72 h; series mostly up to 12.8 µM. Summed up: as §1

Each structure is given as a SMILES string. Inconclusive results are not listed. Calls of active or inactive are those of the source. Unless noted, calls follow the shape of the dose curve; as a rule, active = well fitted curve in the direction sought with a large enough effect; inconclusive = small, poorly fitted or top-dose-only effect, or another doubt; inactive = no such curve, though single readings can be large; an effect the other way counts as inactive or inconclusive.

Sequence of Pyruvate kinase (Leishmania mexicana) (Q27686 2-499 E452W): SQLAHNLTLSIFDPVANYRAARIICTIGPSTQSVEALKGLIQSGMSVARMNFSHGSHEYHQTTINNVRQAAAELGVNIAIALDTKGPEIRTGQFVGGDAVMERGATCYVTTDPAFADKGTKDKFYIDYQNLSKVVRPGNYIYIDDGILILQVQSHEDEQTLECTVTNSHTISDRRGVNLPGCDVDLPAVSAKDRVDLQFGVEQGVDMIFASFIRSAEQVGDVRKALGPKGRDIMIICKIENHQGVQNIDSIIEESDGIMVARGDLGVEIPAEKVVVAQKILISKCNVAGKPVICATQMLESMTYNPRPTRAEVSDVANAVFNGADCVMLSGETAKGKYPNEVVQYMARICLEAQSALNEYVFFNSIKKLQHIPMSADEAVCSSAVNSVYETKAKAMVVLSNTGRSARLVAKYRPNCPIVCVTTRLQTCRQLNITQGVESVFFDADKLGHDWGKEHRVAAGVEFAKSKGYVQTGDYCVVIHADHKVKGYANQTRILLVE
Sequence of Pyruvate kinase PKM (Homo sapiens) (P14618 whole entry, looked up): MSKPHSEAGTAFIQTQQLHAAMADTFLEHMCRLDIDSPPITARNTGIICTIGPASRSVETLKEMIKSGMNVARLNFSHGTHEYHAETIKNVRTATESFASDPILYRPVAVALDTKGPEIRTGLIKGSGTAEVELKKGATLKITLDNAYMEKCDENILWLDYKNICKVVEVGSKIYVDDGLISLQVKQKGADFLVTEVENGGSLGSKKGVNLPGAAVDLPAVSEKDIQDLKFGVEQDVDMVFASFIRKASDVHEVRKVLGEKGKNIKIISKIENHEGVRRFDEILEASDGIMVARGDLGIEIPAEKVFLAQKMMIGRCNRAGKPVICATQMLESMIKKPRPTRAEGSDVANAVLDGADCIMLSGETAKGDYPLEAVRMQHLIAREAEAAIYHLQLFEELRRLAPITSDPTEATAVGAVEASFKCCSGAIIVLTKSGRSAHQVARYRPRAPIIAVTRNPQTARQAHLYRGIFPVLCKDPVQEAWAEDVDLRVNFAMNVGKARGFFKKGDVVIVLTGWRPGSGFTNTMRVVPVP
Sequence of Guanine nucleotide-binding protein G(i) subunit alpha-1 (Homo sapiens) (P63096 whole entry, looked up): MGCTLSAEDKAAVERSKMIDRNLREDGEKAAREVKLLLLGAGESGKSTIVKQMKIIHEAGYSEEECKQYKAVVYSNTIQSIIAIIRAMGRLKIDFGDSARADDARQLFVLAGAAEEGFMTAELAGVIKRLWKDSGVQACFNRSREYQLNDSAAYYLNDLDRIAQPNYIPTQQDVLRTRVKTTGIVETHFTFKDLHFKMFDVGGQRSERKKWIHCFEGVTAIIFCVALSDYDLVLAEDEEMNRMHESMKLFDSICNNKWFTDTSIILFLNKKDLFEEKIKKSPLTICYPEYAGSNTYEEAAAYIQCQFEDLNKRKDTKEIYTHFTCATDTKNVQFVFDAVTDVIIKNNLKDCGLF
Sequence of Alpha-galactosidase A (Homo sapiens) (P06280 whole entry, looked up): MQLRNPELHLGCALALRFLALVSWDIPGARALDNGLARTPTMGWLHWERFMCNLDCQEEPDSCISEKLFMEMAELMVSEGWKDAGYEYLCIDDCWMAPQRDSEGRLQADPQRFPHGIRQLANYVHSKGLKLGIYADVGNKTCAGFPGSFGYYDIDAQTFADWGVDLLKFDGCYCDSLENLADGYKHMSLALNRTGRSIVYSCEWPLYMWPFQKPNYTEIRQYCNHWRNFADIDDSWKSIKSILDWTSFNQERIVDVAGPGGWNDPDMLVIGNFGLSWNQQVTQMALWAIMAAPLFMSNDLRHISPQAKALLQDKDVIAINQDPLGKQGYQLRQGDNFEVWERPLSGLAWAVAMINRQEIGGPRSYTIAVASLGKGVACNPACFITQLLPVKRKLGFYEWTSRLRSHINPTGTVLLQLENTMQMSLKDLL

In the case of `C[C@@H]1c2cccc(O)c2C(O)=C2C(=O)[C@@]3(O)C(O)=C(C(N)=O)C(=O)[C@@H](N(C)C)[C@@H]3[C@@H](O)[C@@H]21`, the Potency result (in [1]; in [7]; with CP192) was “inactive” throughout. The outcome in experiment [2], in [3], in [4], in experiment [5] and in experiment [6] was inactive. For the same compound, the Potency with W2 was 4.26 µM (active).
Turning to `C[C@@H]1COc2c(N3CCN(C)CC3)c(F)cc3c(=O)c(C(=O)O)cn1c23`, the Potency result (in [1]; in experiment [7]; in the experiment on ATS95; with CP192; with CP266; with CP269) was “inactive” in each case. Further, the Potency result in the experiment with CP297, in the experiment on CP315, in the experiment with DIV14, with DIV17, in the experiment with GB4 and with P93_24 was “inactive” in each case. Moreover, the result in experiment [2], in experiment [3], in [4], in [5] and in experiment [6] was inactive.
With `CC(C)(Oc1ccc([C@@H]2CC2(Cl)Cl)cc1)C(=O)O`, the Potency result in [1] was “inactive”. Further, the compound was classed as inactive in experiment [2], in experiment [3], in [4], in [5] and in experiment [6].
As for `CC(=O)N(CC(O)CN(C(C)=O)c1c(I)c(C(=O)NC[C@@H](O)CO)c(I)c(C(=O)NC[C@@H](O)CO)c1I)c1c(I)c(C(=O)NC[C@@H](O)CO)c(I)c(C(=O)NC[C@@H](O)CO)c1I`, the Potency entry in the experiment with ATS95, in the experiment with CP192, with CP260, with CP266, with CP269 and with CP297 was “inactive” in each case. For the same compound, the Potency entry in the experiment on CP315, in the experiment on DIV17, in the experiment with GB4 and in the experiment with P93_24 was “inactive” each time.
Consider `C[C@@](N)(Cc1ccc(O)cc1)C(=O)O`, for which the Potency result in experiment [1] was “inactive”. Moreover, the call in experiment [2], in experiment [3], in experiment [4], in experiment [5] and in [6] was inactive.
For `CC1=C(C(=O)O)N2C(=O)[C@@H](NC(=O)[C@@H](N)c3ccccc3)[C@@H]2SC1`, in experiment [1], the Potency entry is “inactive”. The outcome in experiment [2], in experiment [3], in experiment [4], in experiment [5] and in [6] was inactive.
On to `CN1[C@@H](CC(=O)c2ccccc2)CCC[C@@H]1C[C@@H](O)c1ccccc1`, for which, in [1], the Potency entry was “inactive”. For the same compound, the compound was called inactive in [2], in [3], in experiment [4], in [5] and in experiment [6].
Regarding `CCN[C@@H]1C[C@H](C)S(=O)(=O)c2sc(S(N)(=O)=O)cc21`, the Potency result (in [7]; in the experiment on ATS95; with CP192; in the experiment with CP260; in the experiment with CP266; with CP269) was “inactive” in each case. In addition, the Potency result with CP297, in the experiment on CP315, in the experiment with DIV14, in the experiment on DIV17, in the experiment with GB4 and with P93_24 was “inactive” each time. Also, the Potency entry with W2 was “inactive”.
As for `C[C@@H](C(=O)O)c1ccc(C(=O)c2cccs2)cc1`, the Potency result (in experiment [7]; in the experiment with ATS95; in the experiment with CP192; in the experiment with CP260; in the experiment with CP269; in the experiment with CP297) was “inactive” throughout. Besides, the Potency result in the experiment on CP315, with DIV14, with DIV17, in the experiment with GB4, in the experiment with P93_24 and with W2 was “inactive” in each case.
Take `C[n+]1ccccc1/C=N\O`: the Potency entry (in [7]; in the experiment on ATS95; in the experiment on CP192; with CP260; in the experiment on CP266; with CP269) was “inactive” each time. The Potency entry in the experiment on CP297, in the experiment with CP315, with DIV14, in the experiment with DIV17, in the experiment on GB4 and in the experiment on P93_24 was “inactive” in each case. Besides, the Potency result in the experiment on W2 is “inactive”.
